# Reference: PubChem BioAssay (NCATS)
# “And” between values parts separate entries of the source, which are not always exact repeats. Equal values may be shown once. Results filed as inconclusive are left out. A call without a number means that no potency is given here. The source made the active and inactive calls. Unless noted, the call rests on the fitted dose curve.
# Key:
# [1] = qHTS profiling of the MIPE4 collection as inhibitors of Plasmodium falciparum (DD2) proliferation (Rep 2) (AID 743346; call rule not given here); conditions: P. falciparum Dd2 in erythrocytes, SYBR Green DNA, 72 h; at 28.5 µM unless noted
# In short: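 Parasite DNA was quantified by SYBR Green I fluorescence (ex 485, em 535 nm) after overnight lysis in saponin/Triton buffer at room temperature. Cultures at 0.3% parasitemia and 2.5% hematocrit were first exposed to compound for 72 h at 37 C; signals were normalised to artemisinin (0.29 uM) and vehicle wells.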
# [2] = qHTS for Inhibitors of the Functional Ribonucleoprotein Complex (vRNP) of Lassa (LASV) Arenavirus: LASV Primary Screen - GLuc reporter signal (AID 1347082; calls by dose curve; tested in HEK293 reporter line; further: nearly all actives have a fitted effect of over 60% in size; further: potency means the concentration at half of the fitted maximal effect)
# [3] = qHTS for Inhibitors of the Functional Ribonucleoprotein Complex (vRNP) of Lassa (LASV) Arenavirus: Viability assay - alamar blue signal for LASV Primary Screen (AID 1347083; calls by dose curve; tested in HEK293 reporter line; further: nearly all actives have a fitted effect of over 80% in size; further: potency means the concentration at half of the fitted maximal effect)
# [4] = qHTS for Inhibitors of the Functional Ribonucleoprotein Complex (vRNP) of Lymphocytic Choriomeningitis Arenaviruses (LCMV): Viability assay - alamar blue signal for LCMV Primary Screen (AID 1347085; calls by dose curve; tested in HEK293 reporter line; further: nearly all actives have a fitted effect of over 80% in size; further: potency means the concentration at half of the fitted maximal effect)
# [5] = target: Nucleoprotein (Lymphocytic choriomeningitis virus (strain Armstrong)) (UniProt P09992); experiment: qHTS for Inhibitors of the Functional Ribonucleoprotein Complex (vRNP) of Lymphocytic Choriomeningitis Arenaviruses (LCMV): LCMV Primary Screen - GLuc reporter signal (AID 1347086); further: nearly all actives have a fitted effect of over 70% in size; further: potency means the concentration at half of the fitted maximal effect
# Nucleoprotein (Lymphocytic choriomeningitis virus (strain Armstrong)), sequence (P09992 whole entry, looked up): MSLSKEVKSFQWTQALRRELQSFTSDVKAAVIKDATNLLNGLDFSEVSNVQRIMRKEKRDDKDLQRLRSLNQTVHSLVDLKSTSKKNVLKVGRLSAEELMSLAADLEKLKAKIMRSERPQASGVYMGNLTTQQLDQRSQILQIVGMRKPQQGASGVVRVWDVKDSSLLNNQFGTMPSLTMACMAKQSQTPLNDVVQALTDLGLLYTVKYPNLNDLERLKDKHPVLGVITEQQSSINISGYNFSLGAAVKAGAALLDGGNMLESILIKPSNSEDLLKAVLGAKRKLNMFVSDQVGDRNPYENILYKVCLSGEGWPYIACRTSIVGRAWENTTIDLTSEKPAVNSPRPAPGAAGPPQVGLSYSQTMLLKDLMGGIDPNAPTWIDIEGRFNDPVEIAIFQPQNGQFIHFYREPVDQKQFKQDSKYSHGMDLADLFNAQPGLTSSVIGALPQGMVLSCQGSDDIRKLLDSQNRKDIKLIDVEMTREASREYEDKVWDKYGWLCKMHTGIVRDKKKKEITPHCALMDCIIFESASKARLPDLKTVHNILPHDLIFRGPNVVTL
# [6] = Cytotoxicity counterscreen for inhibitors of SARS-CoV-2 cell entry (AID 1645845); further: nearly all actives have a fitted effect of over 50% in size; further: potency means the concentration at half of the fitted maximal effect
# In short: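 Counterscreen run in the same HEK293-ACE2 line as the pseudotyped-particle entry assay, without particles. Viability after 48 h at 37 C was read as ATP luminescence, scaled between cell-containing and cell-free wells.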
# [7] = Primary qHTS to identify inhibitors of SARS-CoV-2 cell entry (AID 1645846); conditions: activity change, negative = inhibition: at 57.1 µM (top of the series) unless noted; further: nearly all actives have a fitted effect of over 45% in size; further: potency means the concentration at half of the fitted maximal effect
# In short: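 Luminescence readout (Bright-Glo luciferase) 48 h after pseudoparticle addition. HEK293-ACE2 cells, 1500/well; compound pre-incubation 1 h; Normalized to spike PP and bald PP.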
# [8] = target: Alpha-galactosidase (Coffea arabica) (UniProt Q42656); experiment: Counterscreen for Glucocerebrosidase Inhibitors: qHTS Assay for Coffee Bean alpha-Galactosidase at pH 4.5 (AID 957; active means well fitted curve in the direction sought with a large enough effect; an effect the other way counts as inactive or inconclusive)
# Alpha-galactosidase (Coffea arabica), sequence (Q42656 whole entry, looked up): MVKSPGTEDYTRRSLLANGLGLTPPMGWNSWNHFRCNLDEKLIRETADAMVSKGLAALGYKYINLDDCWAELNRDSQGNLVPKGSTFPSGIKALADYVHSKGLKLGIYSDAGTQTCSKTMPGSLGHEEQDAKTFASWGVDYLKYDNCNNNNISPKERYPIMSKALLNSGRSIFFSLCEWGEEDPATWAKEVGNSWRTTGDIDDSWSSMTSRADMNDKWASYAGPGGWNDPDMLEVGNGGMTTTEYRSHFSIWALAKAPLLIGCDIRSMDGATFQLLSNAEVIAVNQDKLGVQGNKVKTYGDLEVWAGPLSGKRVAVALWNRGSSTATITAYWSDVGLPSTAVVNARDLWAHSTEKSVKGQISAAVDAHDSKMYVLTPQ
# In short: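 Quantitative HTS of compounds (0.7 nM to 77 uM) against coffee bean alpha-galactosidase at pH 4.5, measuring 4-methylumbelliferone fluorescence released from 80 uM substrate.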
# [9] = target: Alpha-galactosidase (Coffea arabica) (UniProt Q42656); experiment: Counterscreen for Glucocerebrosidase Inhibitors: qHTS Assay for Coffee Bean alpha-Galactosidase at pH 5.9 (AID 998; active means well fitted curve in the direction sought with a large enough effect; an effect the other way counts as inactive or inconclusive)
# In short: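 Enzyme 2 nM + cpd (0.7 nM–77 uM titration) + 4-MU-alpha-Gal 80 uM, pH 5.9 citrate/Tween-20, RT 20 min, NaOH/glycine stop pH 10, fluor 365/440. Normalized to no-enzyme and full-activity controls; Hill-fit AC50.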
# [10] = target: Cytochrome P450 3A4 (Homo sapiens) (UniProt P08684); experiment: qHTS Assay for Inhibitors and Substrates of Cytochrome P450 3A4 (AID 884; active means well fitted curve in the direction sought with a large enough effect; an effect the other way counts as inactive or inconclusive; further: potency means the concentration at half of the fitted maximal effect; nearly all actives have a fitted effect of over 50% in size)
# Cytochrome P450 3A4 (Homo sapiens), sequence (P08684 whole entry, looked up): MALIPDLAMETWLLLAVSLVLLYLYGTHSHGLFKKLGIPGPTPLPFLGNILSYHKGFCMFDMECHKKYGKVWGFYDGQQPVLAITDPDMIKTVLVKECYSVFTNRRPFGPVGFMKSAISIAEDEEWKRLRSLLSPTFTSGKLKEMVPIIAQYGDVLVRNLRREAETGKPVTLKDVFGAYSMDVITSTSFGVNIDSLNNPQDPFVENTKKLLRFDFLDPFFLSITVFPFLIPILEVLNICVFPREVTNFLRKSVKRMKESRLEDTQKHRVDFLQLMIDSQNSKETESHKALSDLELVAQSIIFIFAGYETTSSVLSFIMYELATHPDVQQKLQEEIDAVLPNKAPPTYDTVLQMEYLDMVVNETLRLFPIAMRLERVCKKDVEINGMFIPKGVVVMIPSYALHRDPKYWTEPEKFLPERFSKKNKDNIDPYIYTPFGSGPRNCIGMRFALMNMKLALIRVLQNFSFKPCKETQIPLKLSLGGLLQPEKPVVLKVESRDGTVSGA
# In short: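 Luminescent readout of luciferin produced by CYP3A4 (20 nM) dealkylation of Luciferin-PPXE, 25 uM (its KM). NADPH-driven reaction ran 60 min at RT after 10 min compound preincubation; data scaled to 57 uM ketoconazole as 100% inhibition.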
# [11] = target: Cytochrome P450 3A4 (Homo sapiens) (UniProt P08684); experiment: qHTS Assay for Activators of Cytochrome P450 3A4 (AID 885; active means well fitted curve in the direction sought with a large enough effect; an effect the other way counts as inactive or inconclusive; further: nearly all actives have a fitted effect of over 65% in size)
# In short: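 CYP3A4 activity: Luciferin-PPXE O-dealkylation, 25uM substrate, 200mM KPO4, RT throughout. Read-out is luciferase luminescence; higher values reflect activation.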
# [12] = Confirmatory qHTS for VERO E6 Cytotoxicity Assay: Counterscreen for SARS-CoV-2 CPE Assay (AID 1508605); further: nearly all actives have a fitted effect of over 60% in size; further: potency means the concentration at half of the fitted maximal effect
# [13] = target: Cytochrome P450 2C9 (Homo sapiens) (UniProt P11712); experiment: qHTS Assay for Inhibitors and Substrates of Cytochrome P450 2C9 (AID 883; active means well fitted curve in the direction sought with a large enough effect; an effect the other way counts as inactive or inconclusive; further: potency means the concentration at half of the fitted maximal effect; nearly all actives have a fitted effect of over 60% in size)
# Cytochrome P450 2C9 (Homo sapiens), sequence (P11712 whole entry, looked up): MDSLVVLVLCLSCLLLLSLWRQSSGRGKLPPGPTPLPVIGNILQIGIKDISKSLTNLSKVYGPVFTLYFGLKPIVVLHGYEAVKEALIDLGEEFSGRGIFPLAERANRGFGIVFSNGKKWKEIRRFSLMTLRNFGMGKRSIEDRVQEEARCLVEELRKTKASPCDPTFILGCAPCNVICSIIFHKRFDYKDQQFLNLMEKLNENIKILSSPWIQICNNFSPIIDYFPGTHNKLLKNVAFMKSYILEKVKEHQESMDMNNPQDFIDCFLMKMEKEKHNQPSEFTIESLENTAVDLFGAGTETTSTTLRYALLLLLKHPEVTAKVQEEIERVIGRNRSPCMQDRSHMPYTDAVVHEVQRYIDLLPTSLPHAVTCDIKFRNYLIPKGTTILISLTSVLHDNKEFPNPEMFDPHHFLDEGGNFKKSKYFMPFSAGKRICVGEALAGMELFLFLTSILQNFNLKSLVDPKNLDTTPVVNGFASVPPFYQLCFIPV
# In short: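 10nM CYP2C9 + 100uM Luciferin-H (=KM), 25mM KPO4; cpd 10 min 37C; NADPH regen, 60 min 37C; stop/detect with P450 Glo-Buffer 20 min; luminescence. Norm. to 57uM sulphaphenazole as full inhibition.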
# [14] = target: Cytochrome P450 2D6 (Homo sapiens) (UniProt P10635); experiment: qHTS Assay for Inhibitors and Substrates of Cytochrome P450 2D6 (AID 891; active means well fitted curve in the direction sought with a large enough effect; an effect the other way counts as inactive or inconclusive; further: potency means the concentration at half of the fitted maximal effect; nearly all actives have a fitted effect of over 60% in size)
# Cytochrome P450 2D6 (Homo sapiens), sequence (P10635 whole entry, looked up): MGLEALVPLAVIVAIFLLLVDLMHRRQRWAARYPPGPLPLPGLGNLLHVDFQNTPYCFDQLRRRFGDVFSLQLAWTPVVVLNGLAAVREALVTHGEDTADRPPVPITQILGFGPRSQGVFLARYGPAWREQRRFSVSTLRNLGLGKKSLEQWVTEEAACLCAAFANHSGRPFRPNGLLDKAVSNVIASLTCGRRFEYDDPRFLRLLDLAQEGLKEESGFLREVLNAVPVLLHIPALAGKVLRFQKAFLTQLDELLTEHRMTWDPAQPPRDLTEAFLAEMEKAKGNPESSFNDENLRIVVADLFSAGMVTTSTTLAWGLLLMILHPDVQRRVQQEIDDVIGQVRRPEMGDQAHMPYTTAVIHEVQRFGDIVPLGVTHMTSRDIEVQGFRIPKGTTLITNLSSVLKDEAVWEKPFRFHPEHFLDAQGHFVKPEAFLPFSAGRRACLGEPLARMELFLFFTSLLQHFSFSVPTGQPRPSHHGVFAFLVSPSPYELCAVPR
# In short: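 Luminescent read-out of luciferin formed by 5 nM human CYP2D6 demethylating 30 uM Luciferin-ME EGE (Km level) over 60 min at room temperature after NADPH regeneration addition. Data normalized to full inhibition by 1.43 uM quinidine.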
# [15] = target: Cytochrome P450 2C19 (Homo sapiens) (UniProt P33261); experiment: qHTS Assay for Inhibitors and Substrates of Cytochrome P450 2C19 (AID 899; active means well fitted curve in the direction sought with a large enough effect; an effect the other way counts as inactive or inconclusive)
# Cytochrome P450 2C19 (Homo sapiens), sequence (P33261 whole entry, looked up): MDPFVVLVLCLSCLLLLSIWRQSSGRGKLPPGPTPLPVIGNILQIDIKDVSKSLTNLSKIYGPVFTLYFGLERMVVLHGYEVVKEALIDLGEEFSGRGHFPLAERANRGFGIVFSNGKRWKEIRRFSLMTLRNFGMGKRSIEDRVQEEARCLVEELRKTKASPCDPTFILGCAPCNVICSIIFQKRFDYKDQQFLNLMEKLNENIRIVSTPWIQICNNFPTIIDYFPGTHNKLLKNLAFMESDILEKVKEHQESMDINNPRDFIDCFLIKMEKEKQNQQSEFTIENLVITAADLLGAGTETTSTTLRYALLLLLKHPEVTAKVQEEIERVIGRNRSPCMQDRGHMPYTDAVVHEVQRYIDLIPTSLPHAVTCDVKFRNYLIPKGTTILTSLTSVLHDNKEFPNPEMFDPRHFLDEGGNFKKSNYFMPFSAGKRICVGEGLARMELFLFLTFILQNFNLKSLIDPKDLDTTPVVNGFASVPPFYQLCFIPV
# In short: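 Luminescent read-out of luciferin formed from Luciferin-H EGE (10uM, equal to KM). Enzyme 5nM in 50mM KPO4; compound added, 10 min at 37C, then NADPH regenerating system for 60 min at 37C. Full inhibition defined by 57uM ketoconazole.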
# [16] = Primary qHTS for inhibitors of SARS-S pseudo-typed particle cell entry (AID 1479145); further: nearly all actives have a fitted effect of over 45% in size; further: potency means the concentration at half of the fitted maximal effect
# [17] = Primary qHTS for Huh7 cytotoxicity: counterscreen for inhibitors of MERS-S pseudotyped particle cell entry (AID 1479147); conditions: outcome: dose series up to 57.1 µM unless noted
# [18] = Primary qHTS for Vero E6 cytotoxicity: counterscreen for inhibitors of SARS-S pseudo-typed particle cell entry (AID 1479150); conditions: outcome: dose series up to 57.1 µM unless noted
# [19] = Confirmatory qHTS for activators (rescue) of SARS-CoV-2 Cytopathic Effect (CPE) (AID 1508606); further: potency means the concentration at half of the fitted maximal effect; nearly all actives have a fitted effect of over 70% in size
# [20] = Confirmatory qHTS to identify inhibitors of SARS-CoV-2 cell entry (AID 1645844); further: nearly all actives have a fitted effect of over 45% in size
# In short: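 HEK293-ACE2, overnight seeding; cpd 1 h, 37C/5% CO2; + SARS-CoV-2-S MLV PP (Wuhan-Hu-1, ΔC19); 48 h; Bright-Glo luminescence. Data normalised to S PP and bald PP wells.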
# [21] = target: Ubiquitin carboxyl-terminal hydrolase 1 (Homo sapiens) (UniProt O94782); experiment: Inhibitors of USP1/UAF1: Pilot qHTS (AID 504865; active means well fitted curve in the direction sought with a large enough effect; an effect the other way counts as inactive or inconclusive; further: potency means the concentration at half of the fitted maximal effect; nearly all actives have a fitted effect of over 35% in size)
# Ubiquitin carboxyl-terminal hydrolase 1 (Homo sapiens), sequence (O94782 whole entry, looked up): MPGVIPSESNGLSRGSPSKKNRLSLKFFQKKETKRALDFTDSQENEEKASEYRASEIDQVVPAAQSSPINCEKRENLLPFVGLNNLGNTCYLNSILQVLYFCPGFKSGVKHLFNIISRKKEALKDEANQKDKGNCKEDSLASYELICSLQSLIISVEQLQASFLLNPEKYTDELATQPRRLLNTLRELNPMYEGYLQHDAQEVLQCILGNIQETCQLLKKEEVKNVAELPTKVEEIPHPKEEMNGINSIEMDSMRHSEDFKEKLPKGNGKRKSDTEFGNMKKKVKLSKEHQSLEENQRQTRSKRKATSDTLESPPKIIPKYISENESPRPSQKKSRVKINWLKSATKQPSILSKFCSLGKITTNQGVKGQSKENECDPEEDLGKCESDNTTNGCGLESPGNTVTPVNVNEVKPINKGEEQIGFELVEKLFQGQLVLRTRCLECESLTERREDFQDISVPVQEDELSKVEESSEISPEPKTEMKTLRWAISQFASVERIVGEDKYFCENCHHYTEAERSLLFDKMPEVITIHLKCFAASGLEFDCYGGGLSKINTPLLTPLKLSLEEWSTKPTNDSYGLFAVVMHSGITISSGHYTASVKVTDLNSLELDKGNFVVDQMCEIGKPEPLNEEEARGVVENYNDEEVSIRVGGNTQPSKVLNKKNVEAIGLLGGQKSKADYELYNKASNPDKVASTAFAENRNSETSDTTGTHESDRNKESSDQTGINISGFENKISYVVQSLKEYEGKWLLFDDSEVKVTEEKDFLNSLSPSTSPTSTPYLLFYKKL
# In short: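 USP1/UAF1 complex (1nM) preincubated with compound 15 min at room temperature, then Ub-Rho substrate (150nM final) added. Fluorescence read kinetically at 480/540 nm, 6 reads every 60 seconds. Buffer: 50mM HEPES pH 7.8, 0.5mM EDTA, 0.1 mg/ml BSA, 1mM TCEP, 0.01% Tween-20.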
# [22] = S16 Schwann cell PMP22 intronic element beta-lactamase assay (AID 624044); further: potency means the concentration at half of the fitted maximal effect; nearly all actives have a fitted effect of over 15% in size
# In short: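 Beta-lactamase reporter under a PMP22 intronic regulatory element in stable S16 rat Schwann cells; 24 h compound exposure. 460 nm blue signal normalized between DMSO (0%) and potassium clavulanate, with 535 nm FRET tracking viability; curves classed by r2 and response.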
# [23] = Primary qHTS for inhibitors of MERS-S pseudo-typed particle cell entry (AID 1479149); further: nearly all actives have a fitted effect of over 60% in size
# [24] = Validation screen for inhibitors of Lassa infection (AID 463096)
# [25] = Inducers of the Endoplasmic Reticulum Stress Response (ERSR) in human glioma: Validation (AID 504836; active means well fitted curve in the direction sought with a large enough effect; an effect the other way counts as inactive or inconclusive)
# In short: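 Stably transfected U87-MG glioma cells carrying a GRP78-based luciferase sensor; 16 h compound incubation. Luminescence end-point read 10 min after Bright-Glo addition at room temperature.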
# [26] = target: Nuclear receptor subfamily 1 group I member 3 (Homo sapiens) (UniProt Q14994); experiment: Primary qHTS for antagonist of constitutive androstane receptor (CAR) against the NCATS DSHEA and TCM libraries (AID 1794836; active means well fitted curve in the direction sought with a large enough effect; an effect the other way counts as inactive or inconclusive;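 further: HepG2 cells stably expressing hCAR with CYP2B6 luciferase reporter stimulated by CITCO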)
# Nuclear receptor subfamily 1 group I member 3 (Homo sapiens), sequence (Q14994 whole entry, looked up): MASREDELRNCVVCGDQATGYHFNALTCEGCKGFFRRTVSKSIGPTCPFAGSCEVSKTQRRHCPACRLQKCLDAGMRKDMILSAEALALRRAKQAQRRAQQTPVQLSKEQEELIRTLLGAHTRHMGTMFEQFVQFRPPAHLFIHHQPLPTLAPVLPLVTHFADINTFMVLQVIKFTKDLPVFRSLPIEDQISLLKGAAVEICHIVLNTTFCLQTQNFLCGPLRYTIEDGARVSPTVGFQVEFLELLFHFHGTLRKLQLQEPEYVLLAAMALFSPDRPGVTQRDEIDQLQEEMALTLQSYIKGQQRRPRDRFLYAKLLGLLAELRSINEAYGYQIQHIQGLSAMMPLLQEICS
# In short: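 HepG2-CYP2B6-hCAR cells, attached 5 h, given compounds plus CITCO agonist […], incubated 24 h at 37 C. Luciferase luminescence read, multiplexed with CellTiter-Fluor viability (Ex/Em 405/540 nm).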
# [27] = KB-8-5-11 P-gp reporter qHTS against the NCATS DSHEA and TCM libraries (AID 1919977; active means well fitted curve in the direction sought with a large enough effect; an effect the other way counts as inactive or inconclusive)
# In short: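 P-gp-overexpressing KB-8-5-11 cells (500/well) were plated in colchicine-free DMEM with 10% FBS, attached ~4 h, then exposed to substance titrations for ~72 h at 37C. Viability was read by CellTiter-Glo luminescence.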
smiles,measurement,setting,value
CC=C1C2C=C(C)CC1(N)c1ccc(=O)[nH]c1C2 (stereo not given),"parasite growth, % of control (lower = inhibition)",[1],79.2%
same,Potency,[2],inactive
same,Potency,[3],inactive
same,Potency,[4],inactive
same,Potency,[5],inactive
CC1=C(C(=O)Nc2cc3cn[nH]c3cc2F)C(c2ccc(Cl)cc2F)N=C(c2ccnc(Cl)c2)N1 (stereo not given),Potency,[2],inactive
same,Potency,[3],inactive
same,Potency,[4],inactive
same,Potency,[6],inactive
CC(C)n1cnc2c(NCCCCCCNC(=O)OC(C)(C)C)nc(NCCO)nc21,Potency,[2],inactive
same,Potency,[3],inactive
same,Potency,[4],inactive
same,Potency,[7],28.2 µM (active)
O=Nc1c(-c2c(O)[nH]c3cc(Br)ccc23)[nH]c2ccccc12,outcome,[8],inactive
same,outcome,[9],inactive
same,Potency,[2],inactive
same,Potency,[3],15.8 µM (active)
same,Potency,[4],inactive
same,Potency,[5],inactive
O=c1c2ccccc2oc2ccccc12,Potency,[10],12.6 µM (active)
same,Potency,[11],inactive
same,Potency,[2],inactive
same,Potency,[3],inactive
same,Potency,[4],inactive
same,Potency,[5],inactive
Cc1c(CCOc2ccc(C(=O)O)cc2)c2cc(Cl)ccc2n1C(c1ccccc1)c1ccccc1,Potency,[2],inactive
same,Potency,[3],inactive
same,Potency,[4],inactive
same,Potency,[12],12.6 µM (active)
same,Potency,[6],inactive
same,"activity change, negative = inhibition",[7],-34.5%
CCOC(=O)C1=C(C)NC2=C(C(=O)CC(C)(C)C2)C1c1ccc(-c2ccccc2)cc1 (stereo not given),Potency,[2],inactive
same,Potency,[3],inactive
same,Potency,[4],inactive
same,Potency,[6],inactive
COc1c2ccoc2cc2oc(=O)ccc12,Potency,[13],5.01 µM (active)
same,Potency,[10],10 µM (active)
same,Potency,[11],inactive
same,Potency,[14],2 µM (active)
same,Potency,[15],3.16 µM (active)
same,Potency,[2],inactive
same,Potency,[3],inactive
same,Potency,[4],inactive
same,Potency,[5],inactive
COC(=O)[C@H]1[C@H]2C[C@@H]3c4[nH]c5ccccc5c4CCN3C[C@H]2C[C@@H](OC(=O)c2cc(OC)c(OC)c(OC)c2)[C@@H]1OC,Potency,[2],inactive
same,Potency,[3],inactive
same,Potency,[4],inactive
same,Potency,[16],inactive
same,outcome,[17],inactive
same,outcome,[18],inactive
same,Potency,[12],inactive
same,Potency,[19],11.2 µM (active)
same,Potency,[20],inactive
same,Potency,[6],inactive
COc1cccc2c1C(=O)c1c(O)c3c(c(O)c1C2=O)C[C@@](O)(C(=O)CO)C[C@@H]3O[C@H]1C[C@H](N)[C@H](OC2CCCCO2)[C@H](C)O1 (stereo not given in full),Potency,[21],44.7 µM (active)
same,Potency,[22],5.62 µM (active)
same,Potency,[2],inactive
same,Potency,[3],6.11 µM (active)
same,Potency,[4],6.85 µM (active)
same,Potency,[16],7.94 µM (active)
same,Potency,[23],inactive
same,outcome,[18],inactive
same,Potency,[6],12.6 µM (active)
same,"activity change, negative = inhibition",[7],-97.2% and -91.8%
CN(C)CCCC1(c2ccc(F)cc2)OCc2cc(C#N)ccc21 (stereo not given),Potency,[24],inactive
same,outcome,[25],inactive
same,Potency,[2],inactive
same,Potency,[3],inactive
same,Potency,[4],inactive
same,outcome,[17],inactive
same,outcome,[18],inactive
same,Potency,[6],inactive
COc1ccc2ccc(=O)oc2c1CC=C(C)C,Potency,[10],15.8 µM (active)
same,Potency,[11],inactive
same,Potency,[2],inactive
same,Potency,[3],inactive
same,Potency,[4],inactive
same,Potency,[5],inactive
Cc1cc(NC(=O)Nc2ccc3c(ccn3C)c2)sn1,outcome,[8],inactive
same,outcome,[9],inactive
same,Potency,[2],inactive
same,Potency,[3],inactive
same,Potency,[4],inactive
same,Potency,[5],inactive
COc1ccc(-c2oc3c(CC=C(C)C)c(O)cc(O)c3c(=O)c2O)cc1,Potency,[2],inactive
same,Potency,[3],38.5 µM (active)
same,Potency,[4],3.43 µM (active)
same,"activity change, negative = inhibition",[7],-9.03%
Clc1nccc2c1ccc1ccccc12,outcome,[8],inactive
same,outcome,[9],inactive
same,Potency,[24],inactive
same,outcome,[25],inactive
same,Potency,[2],inactive
same,Potency,[3],inactive
same,Potency,[4],inactive
NC(=O)c1c[nH]c2ccccc12,Potency,[2],inactive
same,Potency,[3],inactive
same,Potency,[5],inactive
N[C@@]1(C(=O)O)CS(=O)(=O)[C@H]2[C@H](C(=O)O)[C@H]21,Potency,[2],inactive
same,Potency,[3],19.3 µM (active)
same,Potency,[5],inactive
same,Potency,[6],inactive
same,Potency,[7],inactive
COc1ccc(CCC(=O)c2c(O)cc(O[C@@H]3O[C@H](CO)[C@@H](O)[C@H](O)[C@@H]3O[C@@H]3O[C@@H](C)[C@H](O)[C@@H](O)[C@@H]3O)cc2O)cc1O,Potency,[2],7.69 µM (active)
same,Potency,[3],5.44 µM (active)
same,Potency,[5],6.11 µM (active)
CCCCCC[C@@H](O)C/C=C\CCCCCCCC(=O)O,Potency,[2],inactive
same,Potency,[3],inactive
same,Potency,[5],inactive
same,outcome,[17],inactive
same,Potency,[23],inactive
same,outcome,[18],inactive
same,Potency,[6],inactive
same,"activity change, negative = inhibition",[7],-16.6%
CC(C)(C)NC(=O)[C@H]1CN(Cc2cccnc2)CCN1C[C@@H](O)C[C@@H](Cc1ccccc1)C(=O)N[C@H]1c2ccccc2C[C@H]1O,Potency,[2],inactive
same,Potency,[3],inactive
same,Potency,[5],inactive
C[C@]12C=CC(=O)C=C1CC[C@@H]1[C@@H]2CC[C@]2(C)C(=O)CC[C@@H]12,Potency,[2],inactive
same,Potency,[3],inactive
same,Potency,[5],inactive
Cc1ncc(C[n+]2csc(CCO)c2C)c(N)n1,Potency,[2],inactive
same,Potency,[3],inactive
same,Potency,[5],inactive
same,Potency,[16],inactive
same,outcome,[17],inactive
same,Potency,[23],inactive
same,outcome,[18],inactive
same,Potency,[6],inactive
same,Potency,[26],inactive
same,outcome,[27],inactive
